# Target: Follistatin (Homo sapiens) (UniProt P19883)
# Experiment: FST protein binding to printed compounds – biochemical, small-molecule microarray, 635/667 nm fluorescence, primary screen (AID 1132)
# Settings: 635 nm fluorescence, higher = more signal
# Follistatin (Homo sapiens), sequence (P19883 whole entry, looked up): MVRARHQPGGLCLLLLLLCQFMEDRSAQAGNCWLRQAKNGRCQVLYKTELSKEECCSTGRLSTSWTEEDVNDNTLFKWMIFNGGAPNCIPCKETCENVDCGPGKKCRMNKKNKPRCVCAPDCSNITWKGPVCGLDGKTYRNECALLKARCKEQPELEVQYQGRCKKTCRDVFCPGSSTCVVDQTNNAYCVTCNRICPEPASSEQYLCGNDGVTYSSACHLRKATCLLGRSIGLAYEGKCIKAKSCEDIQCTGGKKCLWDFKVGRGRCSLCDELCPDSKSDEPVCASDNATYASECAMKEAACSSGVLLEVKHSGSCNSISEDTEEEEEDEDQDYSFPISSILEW
row,SMILES,composite z-score
1,COCCOC(=O)N1C(=O)[C@@]2(c3cc(C#CCC(C(=O)OC)C(=O)OC)ccc31)[C@H](c1ccccc1OCCO)N1[C@H](c3ccccc3)[C@H](c3ccccc3)OC(=O)[C@H]1[C@@H]2C(=O)N1CCN(c2ncccn2)CC1,1.38
2,C=CCC(OC(C)=O)[C@@H]1[C@@H](N(Cc2ccc(-c3ccccc3)cc2)C(=O)c2cccc3ccccc23)c2cc(OCCCO)ccc2N1C(=O)c1ccc(-c2ccccc2)cc1 (some centres not stated),0.435
3,O=C(NCCO)C1=C[C@H](Oc2ccccc2I)[C@@H](O)[C@H](N(Cc2ccco2)C(=O)Cc2ccccc2)C1,0.863
4,C#C[C@H](O[Si](C#Cc1ccc(Oc2ccccc2)cc1)(C(C)C)C(C)C)c1ccccc1,0.101
5,CC1CC/C=C\[C@H]2OC34C=CCN(Cc5ccccc5)C(=O)[C@H]3N(CCCO)C(=O)[C@@H]4C2C(=O)O1 (some centres not stated),-0.838
6,CCOC(=O)C[C@H]1[C@H](OC(=O)c2ccc(C(=O)c3ccccc3)cc2)[C@@H](NC(=O)c2ccccc2)c2cc(OCCCO)ccc2N1C(=O)Cc1ccc(OC)cc1,0.0257
7,CC(C)CNC(=O)[C@@]1(Cc2ccccc2I)c2ccccc2C(=O)N(C2CCCCC2)[C@H]1c1ccc(CO)cc1,0.0932
8,Cc1ccc(S[C@]2(C(=O)NCCCN(C)C)CC(=O)N(Cc3ccccc3C(F)(F)F)[C@@H]2c2ccc(CO)cc2)cc1,-0.85
9,C=CC[C@]1(C(=O)NCCCOC)N=C(c2ccc(OCCCO)cc2)O[C@H]1c1ccccc1CN=[N+]=[N-],1.14
10,Cc1ccc(S[C@]2(C(=O)NCCCN(C)C)CC(=O)N(Cc3cc(C(F)(F)F)cc(C(F)(F)F)c3)[C@@H]2c2ccc(CO)cc2)cc1,-0.802
11,CCCC[C@H]1OB(O)C[C@H]2C1=C(COC)Cn1c(=O)n(-c3ccccc3)c(=O)n12,0.464
12,COc1ccc(/C=C/C=O)cc1,0.853
13,NC(=O)NCC#Cc1ccc2c(c1)[C@]1(C(=O)N2)[C@H](c2ccccc2OCCO)N2[C@H](c3ccccc3)[C@H](c3ccccc3)OC(=O)[C@H]2[C@@H]1C(=O)Nc1nc2ccccc2s1,0.759
14,C=CCC(OC(C)=O)[C@@H]1[C@@H](N(Cc2ccc(-c3ccccc3)cc2)C(=O)c2ccc(-c3ccccc3)cc2)c2cc(OCCCO)ccc2N1C(=O)Cc1ccc2ccccc2c1 (some centres not stated),0.456
15,Cc1ccc(N2C(=O)c3ccccc3[C@@H](C(=O)NC3CC3)[C@@H]2c2ccc(CO)cc2)nc1,-0.71
16,COCCCNC(=O)[C@@]1(C)c2ccccc2C(=O)N(C(C)C)[C@H]1c1ccc(CO)cc1,1.16
17,COC(=O)[C@@]1(Cc2ccc(OC)cc2)[C@@H]2C(=CC(=O)[C@H]2CC(=O)C(=O)N2CCCC2)CN1C(=O)c1ccccc1,-0.0125
18,C=C(COC)/C(=C/C[C@@H](OC(=O)c1ccncc1)c1ccc(CO)o1)c1cc(C(=O)OC)ccc1OC,1.46
19,NC(=O)NCC#Cc1ccc2c(c1)[C@]1(C(=O)N2)[C@H](C(=O)Nc2nc3ccccc3s2)[C@H]2C(=O)O[C@H](c3ccccc3)[C@H](c3ccccc3)N2[C@@H]1c1ccccc1OCCO,1.22
20,COc1ccc(C(=O)Nc2ccc(CN3C(=O)[C@]4(O[C@H](CCO)[C@@H]([Si](C)(C)c5ccc(OC)cc5)[C@@H]4C)c4ccccc43)cc2)cc1,0.995
21,COc1cc2c(cc1OC)CN(C(=O)[C@@H]1[C@H]3C(=O)O[C@H](c4ccccc4)[C@H](c4ccccc4)N3[C@H](c3ccc(O)cc3)[C@@]13C(=O)Nc1ccccc13)CC2,0.421
22,[N-]=[N+]=Nc1ccccc1[C@@H]1OC(c2ccc(OCCCO)cc2)=N[C@]1(CCS(=O)(=O)c1ccccc1)C(N)=O,1.28
23,COC(=O)[C@@]1(Cc2ccc(F)cc2)[C@H]2c3cc(C(=O)N4CCCC4)n(CCCNc4ncc(C(F)(F)F)cc4Cl)c3C[C@H]2CN1C(=O)c1ccccc1,-0.0084
24,[N-]=[N+]=Nc1ccccc1[C@@H]1OC(c2ccc(OCCCO)cc2)=N[C@]1(Cc1ccccc1)C(=O)N1CCOCC1,1.26
25,C=CCC(OC(C)=O)[C@@H]1[C@@H](N(Cc2ccc(-c3ccccc3)cc2)C(=O)Cc2ccc(OC)cc2)c2cc(OCCCO)ccc2N1C(=O)Cc1ccc2ccccc2c1 (some centres not stated),-0.0399
26,CC1(C)C2C=C(C(O)C3C=CC4C(=O)NC(=O)C4N3Nc3ccc(Cl)cc3Cl)C[C@@H]1C2 (some centres not stated),1.02
27,CO[C@H]1O[C@H](CO)[C@@H](OC(=O)Nc2cccc(F)c2)[C@H](OC(=O)Nc2ccccc2)[C@@H]1OC(=O)Nc1ccccc1,0.518

# Reference: PubChem BioAssay
